CYP2C9 activ – human CYP2C9 activators, primary screen, biochemical, luminescence; hit rate 1.4% among 96,000; activation factor at 5 µM; Cytochrome P450 2C9 (Homo sapiens), P11712; AID 1024, 2008; recombinant CYP2C9, luciferin-H conversion; active compounds read high; factor 1 = untreated enzyme, 0 = blocked;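 active = activation factor of 2 or more for CYP2C9 at a 5 µM dose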
CYP2C19 inh – blockers of cytochrome P450 2C19 activity – biochemical, luminescence, ADME assay, primary screen | P33261 | CYP2C19 Supersomes, luciferin-H EGE luminescence, 30 min | inhibition, % at 5 µM | hit rate 21% among 96,000 | AID 778, 2007;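 active = CYP2C19 inhibition above a set limit at 5 µM in the primary screen, cut at about 50% in these data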
CYP2C19 activ – human CYP2C19 activators, primary screen, biochemical, luminescence; Cytochrome P450 2C19 (Homo sapiens), P33261; recombinant CYP2C19, luciferin-H EGE luminescence; active compounds read high; 0 = fully inhibited enzyme, 1 = untreated enzyme; activation factor at 5 µM; 96,000 tested, under 10 active;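 active = activation factor of at least 2 at 5 µM in the primary screen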
CYP2C9 inh – blockers of cytochrome P450 2C9 activity – biochemical, luminescence, ADME assay, primary screen; hit rate 20% among 96,000; CYP2C9 Supersomes, luciferin-H conversion; P11712; inhibition, % at 5 µM; AID 777, 2007;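 active = blocking of liver enzyme CYP2C9 beyond about 50% at 5 µM, limit read from the data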
EphB4 antag – EphB4-ephrin-B2 interaction antagonists, primary screen, biochemical, TNYL-RAW peptide probe, fluorescence polarization; Ephrin type-B receptor 4 (Homo sapiens), P54760; EphB4 LBD / TNYL-RAW-Alexa532 peptide; inhibition, % at 7 µM; hit rate 0.15% among 97,000; AID 720, 2007;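 active = inhibition above the screen-wide mean inhibition plus 3 SD, cut at about 15% in these data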
Of the large screens only hits and unclear results are named; the others gave an inactive call. Compounds with a hit are over-represented: about 27% of the library has one in this group of screens.

COC(=O)Cn1c(CN2CCN(c3ccc(F)cc3)CC2)nc2c1c(=O)n(C)c(=O)n2C	none (no result: EphB4 antag)
c1ccc(-c2nn3c(C4CCCCC4)nnc3s2)nc1	CYP2C19 inh 70, CYP2C9 inh 59
Cc1ccc(S(=O)(=O)N/N=C\c2ccc3c(c2)OCO3)cc1	CYP2C19 inh 58.8, CYP2C9 inh 74.8
COC(=O)c1ccc(N2CCN(C)CC2)c(NC(=O)COc2ccc(OC)cc2)c1	none
COc1ccccc1C(=O)NC(C)C(c1cccs1)N1CCN(C)CC1 (stereo not drawn)	none (no result: CYP2C9 activ, CYP2C19 inh, CYP2C19 activ, CYP2C9 inh)
O=C(C1CCN(S(=O)(=O)c2cccc3cccnc23)CC1)N1CCN(c2ccccn2)CC1	none
Cc1nn2c(C)nc3sc4c(c3c2nc1=O)CC(C)(C)OC4	none
Cn1c(=O)c2c(ncn2CC(=O)Nc2nc(-c3ccccc3Cl)cs2)n(C)c1=O	none (no result: EphB4 antag)
O=C(CSc1nnc(-c2ccccc2)n1Cc1ccco1)Nc1ccc(S(=O)(=O)N2CCCC2)cc1	none
CCC(=O)Nc1ccc2c(c1)C(=O)c1ccccc1C2=O	CYP2C9 inh 58
O=C(Nc1ccon1)c1cccc(S(=O)(=O)N2CCCC2)c1	none
C=C1CSc2nc(=O)c3c(C)c(C)sc3n21	none
COc1cc(C)c(CNc2cccc(C)c2)cc1C	CYP2C19 inh 93, CYP2C9 inh 71
CCOC(=O)c1c(NC(=S)NC(=O)c2ccc(Cn3cc(Cl)cn3)o2)sc2c1CCC(C)C2 (stereo not drawn)	none
COc1ccc(S(=O)(=O)NCCSCc2ccccc2C)cc1Br	CYP2C9 activ 2, CYP2C19 inh 80.8
CC(C)Cc1nc(N2CCN(C(=O)c3ccco3)CC2)c(C#N)c2c1CCC2	CYP2C19 inh 99.0, CYP2C9 inh 97.5
COc1ccc(S(=O)(=O)N2CCC(C(=O)N3CCCCC3)CC2)cc1Cl	CYP2C19 inh 92
COCCNC(=O)c1onc(CSc2cc(C)ccc2C)c1C(=O)O	none
COc1ccc(NC(=O)C2CCCN(S(=O)(=O)c3cccc4cccnc34)C2)c(OC)c1 (stereo not drawn)	none
CCOC(=O)C1(S(=O)(=O)c2ccc(Cl)cc2)CCN(Cc2ccc(Cl)cc2)CC1	CYP2C19 inh 57.0, CYP2C9 inh 68.6
COc1cccc(N2C(=O)CC(N3CCN(C(=O)c4ccco4)CC3)C2=O)c1 (stereo not drawn)	none
CCn1c(SCC(=O)N2CCCc3ccccc32)nc2cccnc21	none
CCSc1nnnn1-c1ccccc1	none
CC(Cc1cccs1)NC(=O)Nc1ccc(Cl)c(Cl)c1 (stereo not drawn)	CYP2C19 inh 73, CYP2C9 inh 69
O=C(COC(=O)c1cccs1)NC1CCCCC1	CYP2C19 inh 92
Cc1cc(C(=O)OCC(=O)c2ccc3c(c2)OCCO3)c(C)o1	CYP2C19 inh 86.5
O=C(Nn1cnnc1)c1ccncc1	none
Cc1cc(NC(=O)CCOc2ccccc2)no1	none
CCCN(CC1CC1)C(=O)CSc1ncnc2sc(C)c(C)c12	CYP2C19 inh 92, CYP2C9 inh 53
COc1ccc2cc3c(N)nn(C(=O)Cc4ccc(Cl)cc4)c3nc2c1	none
CCOC(=O)c1nnc(-c2ccccc2)o1	none
COc1ccc(Cc2nc(-c3ccc(Br)o3)no2)cc1OC	CYP2C19 inh 88, CYP2C9 inh 65
CC(=O)c1cccc(NS(=O)(=O)N2CCCCC2)c1	CYP2C19 inh 60
O=C(O)Cc1ccc2ocnc2c1	none
Cc1ccc2cccc(S(=O)(=O)N3CCN(c4cccc(Cl)c4)CC3)c2n1	CYP2C19 inh 92.0
N#Cc1ccccc1NC(=O)Nc1ccc(Cl)cc1	none
CN(C)c1ccc(CNn2cnnc2SCc2ccc(F)cc2)cc1	CYP2C19 inh 98.4, CYP2C9 inh 62.6
Cc1cc(NC(=O)CSc2nccn2-c2ccc(F)cc2)no1	CYP2C19 inh 68.8
CCOC(=O)C1=C(C)Nc2ncnn2C1c1c[nH]c2ccccc12 (stereo not drawn)	CYP2C19 inh 82, CYP2C9 inh 59
CCN(CC)S(=O)(=O)c1ccc(Cl)c(C(=O)NCC2CCCO2)c1 (stereo not drawn)	none
COc1ccc2c(c1OC)C(=O)OC2CC(=O)c1ccc(O)c(O)c1 (stereo not drawn)	CYP2C19 inh 51
O=C(NCCC1=CCCCC1)c1ccc(Cl)c(S(=O)(=O)N2CCOCC2)c1	CYP2C19 inh 51, CYP2C9 inh 60
O=C(CO)N/N=C/c1ccccc1F	none
COc1cccc(NC(=O)Cn2c(-c3cncs3)nc3ccccc32)c1	CYP2C19 inh 76.1, CYP2C9 inh 82.9
Cc1ccc(-c2nc(SCC(=O)NCCN3C(=O)CSC3=O)[nH]c2-c2ccc(C)cc2)cc1	CYP2C9 inh 64.5
CCOC(=O)c1[nH]cnc1C(=O)Nc1ccncc1	CYP2C9 inh 54
O=C(Cn1cnc2c(nnn2Cc2ccc(Cl)cc2)c1=O)NC1CCCC1	none
CS(=O)(=O)Nc1ccc2c(c1)C(=O)OC2	none
CCC(=O)Nc1cccc(C(=O)OCC(=O)c2ccccc2Cl)c1	CYP2C9 activ 3.4
O=c1c2ccccc2sn1-c1cc(S(=O)(=O)N2CCOCC2)ccc1N1CCOCC1	CYP2C19 inh 66.0, CYP2C9 inh 53.9
Cc1c(O)c(CN2CCCC2)cc2c1oc(=O)c1ccccc12	CYP2C19 inh 57
Cc1cccc(OCc2nnc(SCC(=O)N(C(C)C)C(C)C)n2Cc2ccco2)c1C	CYP2C19 inh 53.5
COC(=O)Cn1c(CN2CCc3ccccc3C2)nc2c1c(=O)n(C)c(=O)n2C	none (no result: EphB4 antag)
CCOC(=O)CSc1nc(N)c2c3c(sc2n1)CCCC3	CYP2C9 inh 62.4
COc1cc(OC)c(C2CC(=O)N3CN(c4ccccc4C)CSC3=C2C#N)cc1OC (stereo not drawn)	CYP2C9 inh 86.2 (no result: EphB4 antag)
CCCNc1nc2c(c(=O)n(C)c(=O)n2C)n1CCC(C)C	none
COc1cc(OC)c(C2C(C#N)=C(N)OC3=C2C(=O)CC(C)(C)C3)cc1OC (stereo not drawn)	none
O=S(=O)(c1ccc2oc3ccccc3c2c1)N1CCOCC1	none
Cn1c(SCC(=O)N2CCCc3ccccc32)nc2cccnc21	none (no result: CYP2C9 activ, CYP2C19 inh, CYP2C19 activ, CYP2C9 inh)
Cc1cc(C(=O)CN2C(=O)NC(c3ccccc3)(c3ccccc3)C2=O)c(C)n1Cc1ccccc1	CYP2C9 inh 70, EphB4 antag 20
O=C(c1ccc2c(c1)OCCO2)N(c1ccccn1)C1CCCCC1	CYP2C9 inh 52.5
CCN(CC)S(=O)(=O)c1ccc2c(c1)nc(SCc1nc3ccsc3c(=O)[nH]1)n2CC	CYP2C9 inh 69.1
O=C(c1ccc(S(=O)(=O)N2CCCC2)cc1)N1CCN(Cc2ccc3c(c2)OCO3)CC1	CYP2C9 inh 63.4
Cc1ccc(S(=O)(=O)/C(C#N)=C/c2c(N3CCN(C)CC3)nc3ccccn3c2=O)cc1	CYP2C9 inh 80.7
O=C(COC(=O)c1ccco1)Nc1ccc(Br)cc1	none

Bioassay records from PubChem.
